Results filed as inconclusive are left out. The source made the active and inactive calls. Unless noted, calls follow the shape of the dose curve; as a rule, active = well fitted curve in the direction sought with a large enough effect in the repeat runs; inconclusive = weak or mixed curves; inactive = no such curve, though single readings can be large; an effect the other way counts as inactive or inconclusive.
Assays:
[1] = A CellTox Green Cytotoxicity Assay to monitor cytotoxicity in HEK293 cells - 32 hour (AID 1224881); also: nearly all actives have a fitted effect of over 40% in size
Method in brief: (§1)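 Read-out: fluorescence of a cell-impermeant cyanine dye staining DNA of dead cells, proportional to cytotoxicity. HEK293, 600 cells/well with reagent, compound (23 nL DMSO) added after 5 h; reads at 0, 8, 16, 24, 32, 40 h.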

[2] = A CellTox Green Cytotoxicity Assay to monitor cytotoxicity in HepG2 cells - 0 hour (AID 1224882); also: nearly all actives have a fitted effect of over 35% in size
Method in brief: (§2)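 HepG2, 600 cells/well premixed w/ CellTox Green; 5 h settle, 37 C/5% CO2; pintool cpd add (DMSO); 37 C, 40 h; fluorescence read at 0, 8, 16, 24, 32, 40 h.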

[3] = A CellTox Green Cytotoxicity Assay to monitor cytotoxicity in HepG2 cells - 32 hour (AID 1224883); also: nearly all actives have a fitted effect of over 50% in size
Method in brief: as §2

[4] = A CellTox Green Cytotoxicity Assay to monitor cytotoxicity in HEK293 cells - 8 hour (AID 1224884); also: nearly all actives have a fitted effect of over 35% in size
Method in brief: as §1

[5] = qHTS RealTime-Glo MT Cell Viability Assay in HepG2 cells - 16 hour (AID 1224885); also: nearly all actives have a fitted effect of over 50% in size
Method in brief: (§3)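 Compound treatment began 5 h after plating HepG2 cells (600/well) with NanoLuc luciferase and prosubstrate. Plates stayed at 37 C for 40 h; luminescence was captured at six time points, 0 h through 40 h.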

[6] = qHTS RealTime-Glo MT Cell Viability Assay in HEK293 cells - 24 hour (AID 1224886); also: top concentration of the series differs between compounds; nearly all actives have a fitted effect of over 50% in size
Method in brief: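 Quantitative high-throughput screen of the Tox21 10K library in HEK293: cells and RealTime-Glo reagents plated together, compound added at 5 h, luminescence monitored through 40 h at 37 C.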

[7] = qHTS RealTime-Glo MT Cell Viability Assay in HEK293 cells - 8 hour (AID 1224887); also: top concentration of the series differs between compounds; nearly all actives have a fitted effect of over 50% in size
Method in brief: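 Luminescence readout at each listed time point; HEK293, 600 cells/well, RealTime-Glo MT reagent added with cells; compounds pinned (23 nL in DMSO) after 5 h at 37 C; continuous culture at 37 C.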

[8] = A CellTox Green Cytotoxicity Assay to monitor cytotoxicity in HEK293 cells - 16 hour (AID 1224888); also: nearly all actives have a fitted effect of over 35% in size
Method in brief: as §1

[9] = qHTS RealTime-Glo MT Cell Viability Assay in HepG2 cells - 0 hour (AID 1224889); also: nearly all actives have a fitted effect of over 50% in size
Method in brief: as §3

[10] = A CellTox Green Cytotoxicity Assay to monitor cytotoxicity in HepG2 cells - 8 hour (AID 1224890); also: nearly all actives have a fitted effect of over 45% in size
Method in brief: as §2

[11] = qHTS assay to identify small molecule antagonists of the estrogen receptor alpha (ER-alpha) signaling pathway using the BG1 cell line in the presence of 0.1 nM 17-beta-estradiol - cell viability counter screen (AID 1259241); also: nearly all actives have a fitted effect of over 40% in size
Method in brief: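 Cytotoxicity counter-screen: live-cell protease activity measured by fluorescence (30 min reagent step) in the same wells. Cells were VM7Luc4E2 with endogenous ER-alpha and ERE-driven luciferase, treated 22 hr at 37C alongside 0.1 nM 17beta-estradiol final.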

[12] = qHTS assay to identify small molecule antagonists of the androgen receptor (AR) signaling pathway using the MDA cell line in the presence of 0.5 nM R1881 - cell viability counter screen (AID 1259242); also: nearly all actives have a fitted effect of over 45% in size
Method in brief: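 Live-cell protease fluorescence, CellTiter-Fluor, 30 min at 37C. Cells: MDA-kb2, 3,000/well, preincubated 5 hr. Compounds plus 0.5 nM R1881 final, 16 hr, 37C, 0% CO2.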

[13] = biological target: Estrogen receptor (Homo sapiens) (UniProt P03372); test: qHTS assay to identify small molecule antagonists of the estrogen receptor alpha (ER-alpha) signaling pathway using the BG1 cell line in the presence of 0.1 nM 17-beta-estradiol (AID 1259244); also: nearly all actives have a fitted effect of over 50% in size
Chain of Estrogen receptor (Homo sapiens) (P03372 whole entry, looked up): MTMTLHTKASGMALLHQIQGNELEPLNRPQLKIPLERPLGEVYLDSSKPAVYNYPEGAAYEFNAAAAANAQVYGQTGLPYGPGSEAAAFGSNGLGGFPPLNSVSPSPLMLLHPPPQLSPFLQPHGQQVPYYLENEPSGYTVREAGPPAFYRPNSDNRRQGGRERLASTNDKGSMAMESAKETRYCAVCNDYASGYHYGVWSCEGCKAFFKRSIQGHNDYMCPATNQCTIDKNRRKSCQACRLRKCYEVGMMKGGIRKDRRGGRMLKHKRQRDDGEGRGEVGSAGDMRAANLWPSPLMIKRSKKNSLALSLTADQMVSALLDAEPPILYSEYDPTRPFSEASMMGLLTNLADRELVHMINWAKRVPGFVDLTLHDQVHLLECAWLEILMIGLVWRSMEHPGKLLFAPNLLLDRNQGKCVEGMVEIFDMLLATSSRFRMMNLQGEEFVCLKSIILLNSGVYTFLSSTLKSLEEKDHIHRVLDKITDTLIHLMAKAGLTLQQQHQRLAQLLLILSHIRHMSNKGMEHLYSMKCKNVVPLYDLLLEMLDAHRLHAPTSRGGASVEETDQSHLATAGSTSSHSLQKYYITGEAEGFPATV
Method in brief: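 Luminescence after ONE-Glo (30 min, room temperature) measured ERE-luciferase activity in VM7Luc4E2 cells treated 22 h with compound and 0.1 nM final 17beta-estradiol as stimulator.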

[14] = qHTS assay to identify small molecule HDAC inhibitors (AID 1259364);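 also: wild-type HCT-116 cells with endogenous class I/II HDAC activity; top concentration of the series differs between compounds; nearly all actives have a fitted effect of over 45% in size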
Method in brief: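 HCT-116 (wild type), 1,500 cells/well, overnight; compound 2 hr 37C 5% CO2; HDAC-Glo I/II reagent 30 min RT; luminescence readout.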

[15] = qHTS assay to identify small molecule HDAC inhibitors - cell viability counter screen (AID 1259365)
Method in brief: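 CellTiter-Glo luminescence (30 min, room temperature) reported viability after a 2 h compound exposure at 37 C. Cells: wild-type HCT-116, 1,500 per well, seeded the night before.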

[16] = qHTS assay to identify small molecule agonists of the sonic hedgehog signaling (Shh) pathway - cell viability counter screen (AID 1259366); also: nearly all actives have a fitted effect of over 50% in size
Method in brief: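 Cytotoxicity counter screen: CellTiter-Fluor reagent added after 23 h compound exposure, then 1 h at 37C and fluorescence read. Cells were 3T3 Gli1-Luc, seeded 2,000 per well and dosed 4 h post-plating.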

[17] = qHTS assay to identify small molecule antagonists of the sonic hedgehog signaling (Shh) pathway - cell viability counter screen (AID 1259367); also: nearly all actives have a fitted effect of over 55% in size
Method in brief: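 Tox21 library chemicals were tested on a Gli1-Luc NIH/3T3 clone (2,000 cells/well) stimulated by conditioned medium; viability was quantified as fluorescence from CellTiter-Fluor reagent added at 23 hr.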

[18] = qHTS assay to identify small molecule agonists of the sonic hedgehog signaling (Shh) pathway (AID 1259368; calls by dose curve;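 also: NIH/3T3-derived 3T3Gli1-Luc cells carrying a stable Gli1-driven firefly luciferase reporter; series mostly up to about 92 µM; nearly all actives have a fitted effect of over 15% in size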)
Method in brief: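 Read-out: firefly luciferase luminescence from a Gli1 response element reporter stably integrated in NIH/3T3-derived 3T3Gli1-Luc cells, measured 30 min at room temperature after reagent addition. Compound exposure lasted 24 hr at 37 C, 5% CO2.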

[19] = qHTS assay to identify small molecule phospholipidosis (PLD) inducers (AID 1259344; active = well fitted curve in the direction sought with a large enough effect; an effect the other way counts as inactive or inconclusive)
Method in brief: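 Image-based: LipidTOX Red pit count/intensity per well and per cell; HepG2, 24 h compound at 37 C, PFA fixation, Hoechst counterstain.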

[20] = biological target: Androgen receptor (Homo sapiens) (UniProt P10275); test: qHTS assay to identify small molecule antagonists of the androgen receptor (AR) signaling pathway using the MDA cell line in the presence of 0.5 nM R1881 (AID 1259243); also: nearly all actives have a fitted effect of over 50% in size
Chain of Androgen receptor (Homo sapiens) (P10275 whole entry, looked up): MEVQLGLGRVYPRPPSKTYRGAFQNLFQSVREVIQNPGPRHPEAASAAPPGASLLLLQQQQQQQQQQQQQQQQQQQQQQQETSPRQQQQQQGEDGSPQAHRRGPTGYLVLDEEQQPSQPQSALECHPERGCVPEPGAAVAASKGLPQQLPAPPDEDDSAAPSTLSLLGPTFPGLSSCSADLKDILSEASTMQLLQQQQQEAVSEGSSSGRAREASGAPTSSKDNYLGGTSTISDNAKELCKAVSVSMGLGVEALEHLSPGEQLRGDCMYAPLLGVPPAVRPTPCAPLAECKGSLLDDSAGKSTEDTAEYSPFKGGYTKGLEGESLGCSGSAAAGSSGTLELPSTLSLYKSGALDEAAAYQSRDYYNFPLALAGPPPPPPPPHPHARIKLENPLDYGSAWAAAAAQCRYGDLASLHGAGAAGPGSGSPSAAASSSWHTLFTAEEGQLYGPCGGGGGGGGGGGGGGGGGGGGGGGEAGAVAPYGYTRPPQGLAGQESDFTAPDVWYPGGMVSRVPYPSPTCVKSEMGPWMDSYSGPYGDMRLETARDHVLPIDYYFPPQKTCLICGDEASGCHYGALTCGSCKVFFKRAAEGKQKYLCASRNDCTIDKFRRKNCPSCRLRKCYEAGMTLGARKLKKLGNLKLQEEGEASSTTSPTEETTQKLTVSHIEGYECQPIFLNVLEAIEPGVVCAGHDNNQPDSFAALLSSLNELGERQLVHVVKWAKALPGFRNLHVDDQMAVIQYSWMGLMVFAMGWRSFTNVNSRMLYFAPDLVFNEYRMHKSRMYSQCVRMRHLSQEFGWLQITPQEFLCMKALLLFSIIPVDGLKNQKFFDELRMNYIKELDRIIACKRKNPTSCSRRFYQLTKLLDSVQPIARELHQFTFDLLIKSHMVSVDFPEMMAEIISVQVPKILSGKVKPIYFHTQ
Method in brief: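 MDA-kb2, MMTV-luc (AR/GR elements); 3,000 cells/well; cpd + 0.5 nM R1881 final; 16 hr 37C, 0% CO2; ONE-Glo 30 min RT; luminescence.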

Measured: Potency

C=C(C)[C@@H]1CC=C(C=O)CC1
not listed: [19] | [20]
inactive: all other assays above

CNNC
not listed: [19] | [20]
inactive: all other assays above

CCOC(=O)/C=C(C)/C=C/C[C@@H](C)CCCC(C)C
not listed: [17] | [20]
inactive: all other assays above

COc1cc(OC)nc(NC(=O)NS(=O)(=O)c2ncccc2OCC(F)(F)F)n1
not listed: [19] | [20]
inactive: all other assays above

CCOP(=S)(OCC)SCSP(=S)(OCC)OCC
not listed: [16] | [19] | [20]
inactive: all other assays above

N#Cc1ccncc1
not listed: [11] | [19] | [20]
inactive: all other assays above

N#CC(O)c1ccccc1 (stereo not given)
not listed: [13] | [17] | [19] | [20]
inactive: all other assays above

Cc1coc2c1CCC(C)C2 (stereo not given)
not listed: [8] | [19] | [20]
inactive: all other assays above

O=C1OC(=O)C2C1C1(Cl)C(Cl)=C(Cl)C2(Cl)C1(Cl)Cl (stereo not given)
not listed: [11] | [16] | [19] | [20]
inactive: all other assays above

CCS(=O)(=O)CCSP(=O)(OC)OC
not listed: [13] | [16] | [19] | [20]
inactive: all other assays above

N#CCCC#N
not listed: [8] | [17] | [19] | [20]
inactive: all other assays above

C[C@@H]1CN(C2CCC(C#N)(c3ccc(F)cc3)CC2)CC[C@]1(C(=O)O)c1ccccc1 (stereo not given in full)
not listed: [11] | [18] | [20]
inactive: all other assays above

C=C(C)CN(CC)c1c([N+](=O)[O-])cc(C(F)(F)F)cc1[N+](=O)[O-]
not listed: [7] | [19] | [20]
inactive: all other assays above

CCCCC(=O)Cl
not listed: [13] | [19] | [20]
inactive: all other assays above

CCS(=O)(=O)C(C)(C)S(=O)(=O)CC
not listed: [11] | [17] | [20]
inactive: all other assays above

O=[N+]([O-])c1cccc(O)c1
not listed: [11] | [13] | [19] | [20]
inactive: all other assays above

COC(=O)C(c1ccccc1)C1CCCCN1 (stereo not given)
not listed: [11]
inactive: all other assays above

Source: PubChem BioAssay (Tox21)
